The entries come from a sample that favours hits as a whole.
Artemis inh: Artemis endonuclease inhibitors, primary screen, biochemical, fluorescence intensity, FAM/BHQ-1 hairpin substrate. 30,000 tested, 0.78% active. AID 686954, 2013. recombinant Artemis, quenched FAM hairpin cleavage fluorescence. inhibition, % at 10 µM. Protein artemis (Homo sapiens), Q96SD1;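 active = at 10 µM dose, at least 30% inhibition, measured as corrected fluorescence normalized to stimulator and neutral control wells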
Target sequence (Q96SD1 whole entry, looked up): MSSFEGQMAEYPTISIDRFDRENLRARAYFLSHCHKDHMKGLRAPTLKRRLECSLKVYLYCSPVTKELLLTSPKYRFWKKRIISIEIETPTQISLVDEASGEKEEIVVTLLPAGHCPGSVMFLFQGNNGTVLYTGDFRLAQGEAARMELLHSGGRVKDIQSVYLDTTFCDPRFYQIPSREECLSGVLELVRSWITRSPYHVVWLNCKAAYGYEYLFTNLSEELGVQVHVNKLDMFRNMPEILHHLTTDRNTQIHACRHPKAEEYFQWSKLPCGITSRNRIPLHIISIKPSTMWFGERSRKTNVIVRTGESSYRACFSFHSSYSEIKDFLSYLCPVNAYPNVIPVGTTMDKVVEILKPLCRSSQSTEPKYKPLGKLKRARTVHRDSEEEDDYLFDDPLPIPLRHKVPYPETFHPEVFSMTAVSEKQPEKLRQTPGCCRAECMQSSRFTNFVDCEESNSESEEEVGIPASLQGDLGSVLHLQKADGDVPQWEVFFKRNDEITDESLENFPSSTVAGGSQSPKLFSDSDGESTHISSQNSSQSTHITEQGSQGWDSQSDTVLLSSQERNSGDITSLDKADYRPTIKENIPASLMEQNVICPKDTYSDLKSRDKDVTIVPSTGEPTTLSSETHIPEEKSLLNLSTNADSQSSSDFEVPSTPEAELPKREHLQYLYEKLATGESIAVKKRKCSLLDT
Large screens that a line does not name were inactive.

CC(C)OC(=O)c1c(N)n(Cc2ccco2)c2nc3ccccc3nc12	none
Nc1ccc(C2(c3ccc(N)cc3)CN3CCC2CC3)cc1	none
COCCOC(=O)c1c(N)n(Cc2ccc(OC)cc2)c2nc3ccccc3nc12	none
COCCOC(=O)c1c(N)n(Cc2ccco2)c2nc3ccccc3nc12	none
CC1(C)CC(=O)C=C(NCCN2CCN(C(=O)Cc3ccc(Cl)cc3)CC2)C1	none
Nc1c(C(=O)NC2CCCC2)c2nc3ccccc3nc2n1CC1CCCO1 (centres undefined)	Artemis inh 31
CCOC(=O)c1c(N)n(CCCOC(=O)c2ccco2)c2nc3ccccc3nc12	none
NC(=O)CN1CC(c2ccccc2)CC1=O (centres undefined)	none
CC[N+](C)(CC)CCCOC(=O)C(O)(c1ccccc1)C1CCCCC1 (centres undefined)	none
COCCCn1c(N)c(C(=O)OCCOC)c2nc3ccccc3nc21	Artemis inh 38
CC(C)n1nnnc1CN1CCN(C)CC1	none
COc1ccc(-c2cc(C(F)(F)F)n3nc(C(=O)N4CCC5(CC4)OCCO5)cc3n2)cc1OC	none
COC(=O)c1c(N)n(Cc2ccc(OC)cc2)c2nc3ccccc3nc12	Artemis inh 31
COc1ccc(C(CC(=O)N2CCC3(CC2)OCCO3)NS(=O)(=O)c2ccc(C)cc2)cc1 (centres undefined)	none
CC(C)OCCCNC(=O)c1c(N)n(Cc2cccs2)c2nc3ccccc3nc12	none
CCOC(=O)N1CCC(NC(=O)CCc2nc(C3=CCN(C)CC3)no2)CC1	none
CC(C)(C)c1nc(NCc2ccc3c(c2)OCO3)c2nnn(Cc3ccccc3Cl)c2n1	none
Cc1nc2c(=O)n(C)c(=O)nc-2n(C)n1	Artemis inh 78
Cc1ccc(C2C(S(C)(=O)=O)=C(O)C(=O)N2c2ccccc2)cc1 (centres undefined) (tested in a mixture with another compound)	none
ON1C2CCCCC2N(O)C1c1ccccc1F (centres undefined)	none
CCOc1ccccc1C1SCC(=O)Nc2c1c(=O)[nH]n2C(CC)CC (centres undefined)	none
CCOC(=O)C(O)(c1cn(C)c2ccccc12)C(F)(F)F (centres undefined)	none
CC(=O)c1ccc2c(c1)C1C(Cl)C(Sc3ccccc3[N+](=O)[O-])CC1C(c1ccccc1[N+](=O)[O-])N2 (centres undefined)	Artemis inh 31
OCC12CO[C@@H]3c4ccccc4[C@H](OC1)N32 (some centres undefined)	none
CN(C=O)CP(=O)(O)CN(C)C=O	none

From PubChem
